# Laboratory results taken from PubChem BioAssay AID1835 (Johns Hopkins Ion Channel Center, 2009).
# Hit rate of the full screen: of about 2,400 compounds, about 750 (31%) were called active. The list shows a part of the results. Values without a mark were called inactive.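 The calls were made as follows: active = median signal gain over dofetilide-blocked control wells reaching their mean plus 3 SD, so readout 1 at least 0; inactive = the rest.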
# Target: Voltage-gated inwardly rectifying potassium channel KCNH2 (Homo sapiens) (UniProt Q12809)
# Sequence (Q12809 whole entry, looked up): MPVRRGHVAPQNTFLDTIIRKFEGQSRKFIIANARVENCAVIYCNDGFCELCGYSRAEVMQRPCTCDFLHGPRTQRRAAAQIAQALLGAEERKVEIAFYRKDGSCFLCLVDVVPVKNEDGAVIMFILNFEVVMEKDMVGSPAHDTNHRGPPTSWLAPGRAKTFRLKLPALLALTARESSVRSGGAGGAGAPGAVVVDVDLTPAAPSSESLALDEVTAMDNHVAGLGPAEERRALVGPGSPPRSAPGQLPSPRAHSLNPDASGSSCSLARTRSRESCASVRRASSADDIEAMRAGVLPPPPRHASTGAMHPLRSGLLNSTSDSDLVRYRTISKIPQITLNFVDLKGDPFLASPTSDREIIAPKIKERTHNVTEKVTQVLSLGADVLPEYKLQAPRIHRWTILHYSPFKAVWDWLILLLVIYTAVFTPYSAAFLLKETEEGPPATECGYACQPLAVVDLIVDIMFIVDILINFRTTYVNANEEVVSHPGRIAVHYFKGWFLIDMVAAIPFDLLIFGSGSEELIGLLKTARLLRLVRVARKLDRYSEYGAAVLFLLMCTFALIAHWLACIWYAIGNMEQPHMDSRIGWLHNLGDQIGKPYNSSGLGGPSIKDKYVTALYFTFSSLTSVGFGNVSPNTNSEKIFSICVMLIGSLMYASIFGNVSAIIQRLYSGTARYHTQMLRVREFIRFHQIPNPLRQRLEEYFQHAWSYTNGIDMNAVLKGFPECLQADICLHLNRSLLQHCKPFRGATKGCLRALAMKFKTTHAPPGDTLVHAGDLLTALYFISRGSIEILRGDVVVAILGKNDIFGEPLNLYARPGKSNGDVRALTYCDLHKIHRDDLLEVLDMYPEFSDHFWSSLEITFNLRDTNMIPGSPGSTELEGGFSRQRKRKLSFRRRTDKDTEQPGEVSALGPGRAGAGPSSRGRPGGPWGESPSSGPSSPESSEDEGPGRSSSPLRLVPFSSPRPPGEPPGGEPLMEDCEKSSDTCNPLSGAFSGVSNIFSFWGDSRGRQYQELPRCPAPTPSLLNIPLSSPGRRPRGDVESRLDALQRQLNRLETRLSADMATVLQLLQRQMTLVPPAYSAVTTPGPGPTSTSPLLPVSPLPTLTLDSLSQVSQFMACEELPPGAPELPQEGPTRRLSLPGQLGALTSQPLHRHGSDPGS
# Assay: modulators restoring hERG flux under dofetilide – cell-based, thallium flux, duplicate retest, dofetilide IC70, confirmation (AID 1835)
# Settings: hERG cell line, FluxOR thallium flux, dofetilide-blocked; at 10 µM; hits give high values
row,Compound,"activity increase over dofetilide control, less the hit threshold"
1,COc1cccc(NC(=S)NC(C)c2ccc(OC)c(OC)c2)c1 (stereo unspecified),-24%
2,Cc1ccc(CNS(=O)(=O)c2ccc(C(F)(F)F)cc2)n1C,-18%
3,c1ccc(-c2ccc(-c3ccncn3)cc2)cc1,-14%
4,COC(=O)c1ccc(C(=O)NC(=S)Nc2nc3c(s2)CCCC3)cc1,13% (active)
5,CCOC(=O)C1=C(O)/C(=C/c2ccc(OCC(=O)O)c(OC)c2)SC1=Nc1ccc(OCC)cc1,-9%
6,CCSc1nnc(NC(=O)Cn2cnc3c2c(=O)n(C)c(=O)n3C)s1,-22%
7,O=C(CCc1ccccc1)Nc1nccs1,-12%
8,Cc1cc(C)cc(-n2ncc3c2CCCC3NC(=O)c2csnn2)c1 (stereo unspecified),58% (active)
9,CCOC(=O)NC(=O)/C(C#N)=N\Nc1ccc(Cl)cc1,-17%
10,COc1ccc(N(CC(=O)N2CCN(Cc3ccccc3)CC2)S(C)(=O)=O)cc1,-16%
11,COc1ccc(C(=O)CNc2ccccc2C#N)cc1,-11%
12,CCOC(=O)c1nc(C)n(-c2ccc(Cl)cc2)n1,-1%
13,CC(C)OC(=O)c1c(NC(=O)c2ccco2)sc2c1CCCCC2,-12%
14,CSc1nc2c(c(=O)[nH]1)C(c1ccccc1Cl)CC(=O)N2 (stereo unspecified),17% (active)
15,Cc1cc(S(=O)(=O)N2CCOCC2)ccc1OCC(=O)NCc1ccco1,-7%
16,COc1ccccc1Nc1nnc(SCC(=O)Nc2nc(-c3ccc(F)cc3)cs2)s1,-24%
17,COc1ccc(NC(=O)CC23CC4CC(CC(C4)C2)C3)cn1,-17%
18,Cc1nn(-c2ccccc2)c(N2CCCC2)c1/C=N/O,-16%
19,COc1ccccc1C(=O)NC(=S)NNC(=O)c1sc2ccccc2c1Cl,-18%
20,CCOC(=O)C1=NN(C(=O)c2ccc(C)cc2)C(O)(c2ccc(Cl)cc2)C1 (stereo unspecified),100% (active)
21,O=C(NC(=S)Nc1cccc([N+](=O)[O-])c1)c1ccco1,-16%
22,C=C(C)CSc1nnc2[nH]c(=O)cc(N)n12,-19%
23,COC(=O)/C=C1\S/C(=N/N=C/c2ccco2)NC1=O,-10%
24,O=C(COC(=O)c1cnccn1)c1ccc(Cl)cc1,-9%
25,COc1ccc(-n2cnc3ccccc3c2=O)c([N+](=O)[O-])c1,-9%
26,Nc1nc(Br)c2c(F)cccc2c1-c1ccc(Cl)cc1,-6%

row,Compound,"activity increase over dofetilide control, less the hit threshold"
1,O=C(N/C(=C/c1ccc2c(c1)OCO2)C(=O)N1CCOCC1)c1cccs1,-18%
2,CCN(c1ccccc1)S(=O)(=O)c1ccc(NC(=S)NC(=O)c2ccc(Br)o2)cc1,20% (active)
3,Cc1ccc(C(=O)NC(=S)N(C)C2CCCCC2)cc1Br,-5%
4,COc1ccc(C(=O)N(CN2CCCC2=O)c2ccc(C)cc2)cc1,-1%
5,O=C(NC(=S)N1CCc2ccccc21)c1ccccc1,43% (active)
6,Oc1c(Br)cc(Br)cc1C=Nc1cccc2ncccc12,-7%
7,Cn1cc([N+](=O)[O-])c(C(=O)N/N=C\c2c[nH]c3ccccc23)n1,-7%
8,COc1ccc(C(C(=O)NC(C)(C)C)N(C(=O)CCC(=O)Nc2cc(C)on2)c2cccc(F)c2)cc1 (stereo unspecified),-6%
9,O=C(/C=C/c1ccccc1)Nc1ccc(S(=O)(=O)N2CCOCC2)cc1,-10%
10,COc1ccc(Cn2c(O)cc(=O)[nH]c2=O)cc1,-9%
11,Oc1c(Cl)cc(Cl)cc1/C=N/c1nccs1,-11%
12,COC(=O)c1ccnc(/C=N/O)c1,-13%
13,Cc1cc(-c2ccccc2)[nH]c(=O)c1S(=O)(=O)c1ccccc1,-17%
14,Cc1c(Cl)cccc1NC(=S)N=Nc1c(O)n(CN2CCOCC2)c2ccccc12,18% (active)
15,O=C(COc1ccc(Cl)cc1Cl)NC(=S)Nc1ccccc1C(=O)O,-6%
16,CCOc1ccc(-n2cnc3sc(C)c(C)c3c2=O)cc1,-13%
17,O=C(CCn1c(=S)[nH]c2cc3c(cc2c1=O)OCO3)NCc1ccc(Cl)cc1,-8%
18,O=C(O)c1cc(NN=C2c3ccccc3-c3ccccc32)ccc1Cl,-4%
19,COc1cccc(C(=O)NC(=S)Nn2cnnc2)c1OC,-14%
20,O=C(Cn1nnc(-c2cccc(C(F)(F)F)c2)n1)N1CCCCCC1,-8%
21,O=C1N(CN2CCN(Cc3ccccc3)CC2)c2ccccc2C12OCCCO2,-4%
22,CCc1ccc(NC(=O)C(=O)NNC(=O)c2ccc(OC)cc2)cc1,87% (active)
23,O=c1c2cc(Br)ccc2nc(-c2ccc([N+](=O)[O-])cc2)n1O,47% (active)
24,S=c1[nH]c(-c2cccs2)cn1-c1ccccc1,-5%
25,O=c1c([N+](=O)[O-])c(N2CCCCC2)c2ccccc2n1-c1ccccc1,-18%
26,O=C(CN1CCN(Cc2ccccc2)CC1)NCc1ccccc1Cl,-1%

row,Compound,"activity increase over dofetilide control, less the hit threshold"
1,COCC(=O)NC1CC2CCC(C1)N2C(=S)Nc1ccccc1C(=O)OC (stereo unspecified),-6%
2,Cc1nnc(C)n1/N=C/c1cc(Br)cc(Br)c1O,15% (active)
3,O=c1c(C(c2ccc(O)cc2)c2c(O)nc3n(c2=O)CCS3)c(O)nc2n1CCS2,3% (active)
4,COc1ccc(C(=O)Nc2ccccc2C(=O)O)cc1Cl,5% (active)
5,Cc1cccc(OCC(=O)NC(=S)N2CCCc3ccccc32)c1,-10%
6,CCC(NS(=O)(=O)c1cn(C)nc1C)c1ccccc1 (stereo unspecified),-8%
7,Nc1nonc1-n1nnc(C(=O)N/N=C/c2ccccn2)c1-c1ccccc1,-5%
8,CC(=O)Nc1ccccc1NC(=O)C/C(C)=N/NC(=O)c1ccc([N+](=O)[O-])c(Cl)c1,-13%
9,CC(NS(=O)(=O)c1ccccc1)C(N)=O (stereo unspecified),-10%
10,CSc1ccccc1C(=O)NCc1ccc(C)cc1,-16%
11,CCOC(=O)c1c(-c2ccc(C)o2)csc1NC(=S)NC(=O)N(C)C,21% (active)
12,COc1ccccc1C(=O)Nc1ccc(C(=O)N2CCCC2)cc1,0%
13,Cc1cc(NC(=O)CSc2ccc(-c3ccc(F)cc3)nn2)no1,-12%
14,C#CCN1C(=O)S/C(=C\c2ccc(-c3ccc(C(=O)O)cc3C)o2)C1=O,1% (active)
15,COc1ccc(OCC(=O)NNC(=O)C(=O)Nc2cc(OC)ccc2OC)cc1,8% (active)
16,N#C/C(=N\Nc1ccccc1F)c1nc(-c2ccccc2)cs1,-14%
17,CC1=CN2C(=N)/C(=C/c3ccc(Sc4ccc(Cl)cc4)o3)C(=O)N=C2S1,-2%
18,COc1ccc(/C=C2/S/C(=N/N=C3\CC4CCC3(C)C4(C)C)NC2=O)cc1 (stereo unspecified),20% (active)
19,CCc1cccc(C)c1NC(=O)Cc1ccsc1,-12%
20,Nc1cc(N)nc(SCc2cc(=O)oc3cc4c(cc23)CCC4)n1,-35%
21,O=C(NNc1c(F)c(F)cc(F)c1F)c1cc2ccccc2oc1=O,-20%
22,CCCOc1ccc(C2NC(=S)NC(c3ccccc3)=C2C(=O)Nc2ccc(C)cc2)cc1OC (stereo unspecified),-5%
23,Cc1ccc(NC(=O)CN2C(=O)S/C(=C\c3ccc(-c4cccc(C(=O)O)c4C)o3)C2=O)cc1,25% (active)
24,Cc1ccccc1Cn1nc(C)c(NC(=O)c2ccccc2)c1C,25% (active)
25,Cn1c(=O)c(Sc2ccccc2)c(O)c2ccccc21,2% (active)
26,c1cnc2c(Oc3ncnc4sccc34)cccc2c1,-11%

row,Compound,"activity increase over dofetilide control, less the hit threshold"
1,Cc1nc(NCc2cccnc2)c2c3c(sc2n1)CC(C)CC3 (stereo unspecified),55% (active)
2,CCOC(=O)Cc1csc(NC(=S)NC(=O)c2ccccc2Br)n1,22% (active)
3,O=C(Nc1nnc(-c2ccc3c(c2)CCCC3)o1)c1ccc(Cl)cc1Cl,9% (active)
4,CC(C)C12CN3CC(C(C)C)(CN(C1)C31C(=O)Nc3ccccc31)C2=O (stereo unspecified),-24%
5,O=C(N=Nc1c(O)[nH]c2ccc([N+](=O)[O-])cc12)c1cc(-c2ccccc2Cl)nc2ccccc12,97% (active)
6,O=C(CNC(=S)NC(=O)c1ccc(Br)o1)c1ccccc1,-3%
7,CN(CCc1ccccn1)C(=O)CCC1CCCN(C(=O)c2ccsc2)C1 (stereo unspecified),-5%
8,Cc1cc(NC(=O)CSc2nc(C3CC3)nc3sc(C)c(C)c23)no1,26% (active)
9,Cn1cc([N+](=O)[O-])c(C(=O)NCc2cc3cc(Cl)ccc3[nH]2)n1,-12%
10,COc1ccc(OC)c(NC(=O)C(=O)NNC(=O)C23CC4CC(CC(C4)C2)C3)c1,83% (active)
11,Cc1c(-c2ccccc2)sc2nc[nH]c(=S)c12,52% (active)
12,O=C(NC(=S)Nc1ccccc1N1CCCC1)c1ccc(-c2cccc([N+](=O)[O-])c2)o1,-6%
13,CC(=O)Nc1ccc2nc(NC(=O)c3ccc([N+](=O)[O-])o3)sc2c1,5% (active)
14,CSc1nc(-c2ccccc2)[nH]c(=S)c1C(C)=O,61% (active)
15,CC(C)Sc1nc2ccccc2n2cnnc12,-2%
16,O=C(Cc1ccc(Cl)cc1)Nc1cccc(-c2nnc(-c3ccco3)o2)c1,-15%
17,O=C(COc1ccc2c3c(c(=O)oc2c1)CCC3)NCC1CCC(C(=O)O)CC1 (stereo unspecified),-7%
18,CCCCNC(=S)N/N=C/C1=CCC2CC1C2(C)C (stereo unspecified),-22%
19,CCOC(=O)Cn1cc(C=O)c2ccccc21,-17%
20,S=c1[nH]c2cc(-c3ccccc3)ccc2o1,84% (active)
21,Cc1ccc(NC(=O)c2ccc3c(c2)CCN3S(C)(=O)=O)c(C)c1,-17%
22,NC(=O)c1cccc(N=Cc2cc(Cl)cc(Cl)c2O)c1,6% (active)
23,O=C1NC(=S)S/C1=C\c1ccc2ccccc2c1,28% (active)
